# 14-3-3 Bad PPI: disrupts binding of bovine 14-3-3 zeta to phospho-Bad peptide; P63103; TR-FRET 14-3-3zeta/Dy647-pBad peptide displacement, 1 h; inhibition, % at 21.7 µM; 220,000 compounds, 0.71% hits; AID 781;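 active = inhibition above about 70%, limit read from the data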;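 note: 0% = full 14-3-3 plus peptide FRET controls and 100% = background without 14-3-3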
# Target sequence (P63103 whole entry, looked up): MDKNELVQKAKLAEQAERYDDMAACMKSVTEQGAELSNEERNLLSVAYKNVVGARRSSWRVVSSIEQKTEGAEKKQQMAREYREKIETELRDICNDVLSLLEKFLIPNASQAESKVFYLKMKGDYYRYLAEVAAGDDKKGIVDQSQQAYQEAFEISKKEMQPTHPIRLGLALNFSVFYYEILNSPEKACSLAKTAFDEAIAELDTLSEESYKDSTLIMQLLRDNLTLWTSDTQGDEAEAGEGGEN
# Mcl1 Bid PPI: disrupts binding of human Mcl-1 to Bid peptide. Q07820. TR-FRET Mcl-1/Bid-Dy647 peptide binding, 1536-well. inhibition, % at 21.7 µM. 220,000 compounds, 0.97% hits. AID 1021;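 active = compounds that cut the binding signal by more than half at the single screening dose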;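 note: His-tagged Mcl-1 with europium anti-His antibody binding Bid BH3 peptide; 0% = Mcl-1 plus peptide wells and 100% = peptide-only wells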
# Target sequence (Q07820 whole entry, looked up): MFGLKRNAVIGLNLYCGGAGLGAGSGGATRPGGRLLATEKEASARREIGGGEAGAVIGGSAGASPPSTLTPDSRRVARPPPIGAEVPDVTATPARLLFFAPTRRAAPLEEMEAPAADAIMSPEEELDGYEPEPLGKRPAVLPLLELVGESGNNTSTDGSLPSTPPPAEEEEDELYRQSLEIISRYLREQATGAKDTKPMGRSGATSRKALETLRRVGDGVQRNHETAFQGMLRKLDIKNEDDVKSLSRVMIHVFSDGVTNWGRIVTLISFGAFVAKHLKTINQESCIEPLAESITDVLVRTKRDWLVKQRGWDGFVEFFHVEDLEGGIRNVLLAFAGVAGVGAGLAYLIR
# Bim-Mcl-1: inhibitors of Bim-Mcl-1 interaction, human | Q07820 | Bead-based flow cytometry, Bim peptide-Mcl-1 binding | inhibition, % at 10 µM | 190,000 compounds, 0.1% hits | AID 1009; in the data active = inhibition above about 40%;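 note: 0% = no compound tracer wells and 100% = peptide blocker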
# m-calpain inh: calpain II (pig) inhibition; 220,000 compounds, 0.37% hits; inhibition, % at 16 µM; AID 1236; purified calpain II, fluorogenic peptide substrate, 30 min;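 active = inhibition above about 50%, limit read from the data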
# NCF1 inh: inhibitors of human p47phox binding; inhibition, % at 24.7 µM; p47phox/p22phox peptide binding, fluorescence polarization, 2 h; 220,000 compounds, 0.53% hits; P14598;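 active = inhibition above about 30%, limit read from the data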;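 note: 0% = p47phox with labelled peptide and 100% = labelled peptide alone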
# Mcl1 Noxa PPI: Mcl-1/Noxa interaction inhibition | Q07820 | TR-FRET Mcl-1/Noxa peptide binding, 2 h | inhibition, % at 21.7 µM | 220,000 compounds, 1.5% hits;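 active = compounds that cut the protein-peptide binding signal by more than 50% relative to plate controls in a single-dose test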;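 note: His-tagged Mcl-1 with rhodamine Noxa BH3 peptide and terbium anti-His antibody; 0% = Mcl-1 plus Noxa peptide wells and 100% = peptide-only wells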
# The depositor's hits bear a star; i = inactive; / = no result shown. Sampled rows, rich in hits. Any-hit rate of the full collection: about 3.4%.
SMILES,14-3-3 Bad PPI,Mcl1 Bid PPI,Bim-Mcl-1,m-calpain inh,NCF1 inh,Mcl1 Noxa PPI
CCCCNC(=O)c1cc(C)nc2ccccc12,0.9,-6.1,/,-10.7,-19.8,3.1
CC(=O)NS(=O)(=O)c1ccc(NC(=O)c2ccc(Br)o2)cc1,1.6,-13.9,-2.0,11.1,-3.5,7.2
O=C(CCC1CCCN(C(=O)c2ccc3cc[nH]c3c2)C1)NCc1ccc(F)c(F)c1 (stereo unspecified),-8.8,-60.2,-4.0,-35.0,-0.7,8.4
CCc1[nH]c(=S)c(C#N)c2c1CCCC2,-1.1,-10.2,-12.0,-7.0,-1.6,59.0*
COc1cc(N2CCCC2)c(OC)cc1/C=C(/C#N)c1ccc(Br)cc1,10.3,-12.0,/,15.7,-11.0,10.8
Cc1ccc2[nH]c3c(c2c1)CCNC3=O,-1.9,-53.4,-13.0,-181.6,-1.6,6.5
O=C1CC(c2ccco2)CC(O)=C1C=NCCN1CCN(C(=O)Nc2ccc(Cl)cc2)CC1 (stereo unspecified),0.0,-52.4,0.0,-4.0,-13.8,5.1
Cc1cccc(-c2c3c(=O)n(C)c(=O)n(C)c3cn2C2CCCCC2)c1,-5.7,-80.3,-1.0,17.8,-18.7,5.0
COc1ccc(OCc2nnc(SC(C)C(=O)Nc3nccs3)n2-c2ccccc2)cc1 (stereo unspecified),-0.3,-4.6,-1.0,-1.9,36.0*,12.2
Cc1ccc(NC(=O)CN2C(=O)N/C(=C/c3cc(C)n(-c4cccc(C(=O)O)c4)c3C)C2=O)cc1,34.6,-97.0,-1.0,-101.0,-36.0,73.4*
CCOC(=O)NC(CC(=O)O)c1ccc(OC)c(OC)c1 (stereo unspecified),16.6,-18.0,1.0,-4.7,68.0*,-7.9
CCC(=O)N1CC2(CC(c3cccc([N+](=O)[O-])c3)=NO2)C[C@H]1C(=O)NCC(N)=O (stereo partly specified),10.1,-6.0,-2.0,7.2,35.2*,1.8
O=C1CS/C(=N\C(=O)N2c3ccccc3Sc3ccccc32)N1,-7.7,-0.1,-1.0,-118.6,-57.8,69.3*
Cc1cc(/C=N/n2c(COc3ccccc3)nc3ccccc3c2=O)c(O)c([N+](=O)[O-])c1,48.6,-16.9,0.0,6.3,-1.2,99.7*
Cc1ccc(NCC(=O)N=Nc2c(O)[nH]c3ccc([N+](=O)[O-])cc23)cc1,-6.6,-23.6,/,7.2,-6.0,32.7
CC1=C/C(=C\c2ccc(Br)o2)C(=O)O1,7.5,-4.6,-6.0,-4.0,-13.5,71.2*
Cc1ccc(C(=O)Oc2ccc(-c3nccc(-c4ccccn4)n3)cc2)cc1,15.3,55.2*,-3.0,28.6,11.3,-53.0
c1coc(Cn2nnnc2CN2CCN(C3CCCC3)CC2)c1,79.1*,19.1,-3.0,-15.1,-3.6,32.3
COc1ccc(Cc2nnc(NC(=O)Cc3cccs3)s2)cc1OC,63.0,75.8*,0.0,-35.0,-45.9,96.4*
CC(=O)c1ccc(OCC(C)Oc2ccc(C#N)cc2)cc1 (stereo unspecified),8.6,31.1,/,-0.5,-0.9,30.9
CCn1c2ccccc2c2cc(NC(=O)CSc3nccc(=O)[nH]3)ccc21,-17.8,-14.2,1.0,-87.7,-13.4,11.6
COc1ccc(NC(=O)CC2SC3=NCCN3C2=O)cc1 (stereo unspecified),-8.2,-8.7,0.0,-6.8,-0.7,10.3
COc1ccc(OC)c(NC(=O)COC(=O)c2c3c(nc4ccccc24)CCCC3)c1,-2.2,-3.2,-2.0,3.8,-5.4,9.3
Cc1ccc(N(Cc2cc3cc(C)ccc3[nH]c2=O)C(=O)c2cccs2)cc1,-0.2,60.9*,-4.0,12.6,-2.1,-7.6
CC(C)Cn1c(N)c(C(=O)COC(=O)c2cccc(Cl)c2)c(=O)n(C)c1=O,-4.4,-1.2,-2.0,77.0*,-5.4,6.1
SMILES,14-3-3 Bad PPI,Mcl1 Bid PPI,Bim-Mcl-1,m-calpain inh,NCF1 inh,Mcl1 Noxa PPI
CC1CCCCC1NC(=O)/C(C#N)=C/c1ccccc1F (stereo unspecified),-12.4,-11.1,-1.0,21.7,-10.6,13.7
O=c1cc(-c2ccccc2)nc(SCCOc2ccccc2Cl)[nH]1,-4.3,-18.6,0.0,17.6,-2.3,-1.4
O=C(Nc1nc2ccccc2s1)c1ccccc1,-12.2,-18.1,0.0,-8.4,-6.6,14.3
CCS(=O)(=O)NCC(c1cccnc1)N1CCN(c2ccc(OC)cc2)CC1 (stereo unspecified),-1.1,-32.7,-1.0,62.6*,-6.7,14.6
COc1ccc(C(=O)N2CCN(Cc3cc(OC)c(O)c(OC)c3)CC2)cc1OC,27.5,58.5*,0.0,-4.3,-10.1,23.6
Cc1ccc(-c2nn(C)c(=O)c3ccccc23)cc1CNC(=O)NC1CCCCC1,7.7,-2.3,/,-62.4,-4.8,-5.6
CCOC(=O)C1=C(Nc2ccc(Cl)cc2)OCC1=O,-2.8,-16.6,/,10.8,1.6,7.0
O=[N+]([O-])c1ccc2nc(-c3ccc(Cl)cc3)[nH]c2c1,8.6,-3.1,-3.0,-214.0,-18.0,45.2
c1ccc(-c2nc(NCC3CCCO3)c3oc4ccccc4c3n2)cc1 (stereo unspecified),70.5*,16.8,0.0,34.4,-6.8,28.6
C(=N\c1nc2ccccc2n1Cc1ccccc1)/c1cccs1,-3.4,50.7*,-1.0,-11.9,0.5,20.1
CNc1ccc(Br)cc(C(=O)/C=C/c2ccc(OC)cc2)c1=O,0.1,-2.1,5.0,-34.5,-13.8,62.6*
O=C(/C=C/Nc1ccc(F)cc1)c1ccc(Br)cc1,-4.1,-12.2,-2.0,-49.9,-12.8,-6.6
C/C(=N\NC(=S)NC1CCCCC1)c1ccc(OC(F)F)cc1OC(F)F,-20.1,-39.5,0.0,53.9*,-4.2,-7.1

# Assay outcomes (PubChem BioAssay)
